Source: PubChem BioAssay (several laboratories)
PKA-R1A activ = PKA-R1A complex activation | P00514+P68181 | PKA-R1A dissociation, Cy5-IP20 fluorescence polarization; scaled: DMSO 0%, 113 µM cGMP 100% | activation, % at 11.4 µM | 0.083% of 340,000 active;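 active = percent activation above the mean of all tested compounds plus 3 SD, cut at about 19% in these data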;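 note: higher means more PKAc released from R1A so a rise in polarization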
JMJD2C inh = inhibitors of human GASC-1 (JMJD2C) demethylase | GST-JMJD2C(1-420) H3K9me3 demethylation, DELFIA europium | inhibition, % at 2.35 µM | 0.069% of 330,000 active | AID 2099;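 active = more than half of a compound's replicate wells show inhibition beyond 50%, single wells judged on their own value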;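 note: signal counts dimethyl H3K9 product captured on neutravidin plate; 0% = median of DMSO wells and 100% = 0.3 times that DMSO median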
Target sequence (Q9H3R0 1-420 limits assumed): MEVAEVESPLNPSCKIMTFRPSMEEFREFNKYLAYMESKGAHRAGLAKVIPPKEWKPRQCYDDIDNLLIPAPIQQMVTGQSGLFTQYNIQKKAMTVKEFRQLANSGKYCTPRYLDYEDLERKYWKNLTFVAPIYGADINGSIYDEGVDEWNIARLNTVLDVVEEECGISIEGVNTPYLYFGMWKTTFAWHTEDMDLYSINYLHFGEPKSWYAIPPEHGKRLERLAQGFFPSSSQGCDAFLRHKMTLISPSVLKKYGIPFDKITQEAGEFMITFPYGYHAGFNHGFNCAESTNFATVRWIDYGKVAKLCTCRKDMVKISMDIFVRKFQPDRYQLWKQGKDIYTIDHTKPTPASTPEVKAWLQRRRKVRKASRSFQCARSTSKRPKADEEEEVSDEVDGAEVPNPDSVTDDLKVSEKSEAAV
PKA-R2B act = PKA-R2B complex activation; P22694+P31323; PKA-R2B holoenzyme dissociation, Cy5-IP20 fluorescence polarization; R2B truncated from residue 108, S112A mutant; 0% DMSO only, 100% 113 µM cGMP; activation, % at 11.4 µM; 0.079% of 340,000 active;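 active = activation above a cutoff set at the mean over all compounds plus 3 SD, cut at about 18% in these data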;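 note: higher means more holoenzyme dissociation and a rise in polarization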
CR mimetic SO = caloric restriction mimetics inhibiting age-related superoxide in yeast; S. cerevisiae aged cells, superoxide DHE fluorescence; hits give low values; superoxide response (% of plate mean), % at 10 µM; 0.18% of 330,000 active; AID 2690;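 active = superoxide response under a set limit, about three screen SD below normal, cut at about 65% in these data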;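 note: yeast aged for seven days with compound at 30 °C before DHE staining; 100% = average MFI of all compound-treated wells on the plate with controls excluded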
V-ATPase pH = alters yeast V-ATPase proton transport. S. cerevisiae, pHLuorin cytosolic pH fluorescence. response, % at 10 µM. 0.37% of 350,000 active; in the data active = response mostly above about 7.3%, no sharp cut-off; inactive = mostly below about 5.4%; note: actives read high
PolyA inh = blocks polyadenylation in yeast reporter cells | S. cerevisiae SKY197-pL101 polyadenylation reporter, beta-gal luminescence; efflux-impaired pdr1/pdr3 knockout yeast; score 100 = 6 SD above DMSO | activity score, % at 12 µM | 0.02% of 300,000 active;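 active = lowest replicate activity score at least 50, where 100 means six control SD above control mean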;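 note: yeast exposed to compound for 9 h at 30 °C; higher score means more reporter readthrough which indicates perturbed polyadenylation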
VATPase regulator = yeast V-ATPase proton transport regulation | response, % at 10 µM | 2% of 980 active | shares compounds with V-ATPase pH | S. cerevisiae pHLuorin cytosolic pH; in the data active = response above about 24%;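 note: plate controls were vehicle wells for no effect and positive control wells for full effect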
* hit, by the source's call; · = no result shown. Only some compounds are listed: those with a hit (about 0.78% of all), similar ones and a draw of the others.

SMILES	PKA-R1A activ	JMJD2C inh	PKA-R2B act	CR mimetic SO	V-ATPase pH	PolyA inh	VATPase regulator
CCOC(=O)c1[nH]c2ccccc2c1NC(C)=O	-7.1	-1.6	6.2	101.5	2.6	-12.9	·
Cc1ccc(S(=O)(=O)N2CCCCC2)cc1C(=O)Nc1ccc(N2CCOCC2)cc1	6.2	13.2	8.2	100.9	-0.3	-6.2	·
O=C(NCCOc1ccccc1)c1ccccc1Cl	6.8	-0.6	-9.1	100.8	-1.6	-17.1	·
O=C(CSc1nc2ccccc2o1)Nc1nc2ccc(Br)cc2s1	7.6	13.2	1.5	84.2	-0.3	1.5	·
O=S(=O)(c1ccccc1)N1CCN=C1SCc1ccc(Cl)cc1	-0.6	9.6	-11.8	100.6	0.7	-17.5	·
Cc1nc2c(-c3ccccc3)c(C)nn2c(N)c1-c1ccccc1	-4.1	2.3	-2.0	116.1	-16.7	3.2	·
CN(Cc1ccccc1)S(=O)(=O)c1ccc(Cl)c(C(=O)NCc2cccnc2)c1	8.5	-0.9	-0.6	95.8	3.7	3.6	·
O=C(Nc1cccc(NC(=O)c2ccc(Cl)cc2Cl)c1)c1cccnc1	-6.1	-5.1	-6.2	97.8	-1.8	-3.6	·
COc1cccc(/C=c2\s/c(=C/C(=O)c3ccc(C)cc3)[nH]c2=O)c1OC	-3.3	-3.6	0.9	90.0	8.0*	-9.8	-54.4
CCCCCCSc1nsc(NC(C)=O)n1	-1.1	3.2	-0.3	112.8	11.1*	11.4	3.6
NS(=O)(=O)c1ccc(NN=C2CCN(Cc3ccccc3)CC2)c([N+](=O)[O-])c1	6.8	4.0	4.0	97.1	16.1*	6.4	3.7
COc1cc(-c2nc(-c3cccc(C)c3)no2)cc(OC)c1OC	-3.1	32.4	4.5	90.1	8.1*	-12.8	0.0
O=C(O)CCC(=O)NCC(=O)c1ccc(F)cc1	·	11.5	·	109.6	8.5	9.9	-0.6
CNc1nc(Cl)c(SC)c(NCc2cccc(OC)c2)n1	-0.8	-1.1	-8.0	85.8	-2.2	0.6	·
CC(c1ccco1)N(C(=O)C12CC3(C)CC(C)(CC(C)(C3)C1)C2)c1ccccn1 (stereo not given)	8.0	12.7	2.4	108.0	12.7*	-15.0	-2.9
O=C(O)CCC(=O)Nc1ccc(F)cc1	-9.2	6.0	-6.9	94.6	0.6	8.4	·
COc1ccc(CCNC(=O)CCc2ccc(OC)cc2)cc1	-2.4	0.3	1.3	100.2	-1.0	27.0	·
Cc1noc(NS(=O)(=O)c2ccc(NC(=O)C(CC(C)C)N3C(=O)c4ccccc4C3=O)cc2)c1C (stereo not given)	7.1	7.3	-7.7	107.3	2.2	8.0	·
CCC(C)NC(=O)C1CCC(CNS(=O)(=O)c2ccccc2)CC1 (stereo not given)	-4.8	6.0	-1.7	104.4	-3.8	5.0	·
COc1ccc(C(=O)Oc2c(C)occc2=O)cc1OC	6.1	-9.2	-1.8	96.3	21.0*	-11.7	0.6
COc1ccc(N(CC(=O)N2CCN(c3ccc(Cl)cc3)CC2)S(=O)(=O)c2c(C)n[nH]c2C)cc1	-4.4	35.1	-8.2	99.3	7.4*	2.9	-1.4
Cc1cc(OCCCC(=O)NC2=NCCS2)ccc1Cl	-10.3	8.5	-15.2	100.1	9.5*	11.4	-2.1
CC(=O)c1ccc(NC(=O)CN2CCC(NC(=O)c3ccccc3C)CC2)cc1	-7.4	·	3.8	·	8.2*	·	-0.7
Cc1cc(C)c(OCC(=O)OC(C)C(=O)N2CCc3ccccc32)c(C)c1 (stereo not given)	-9.5	13.9	0.6	92.0	2.4	6.4	·
Cc1ccc(C(=O)CCC(=O)NC2=NCCS2)cc1	-16.0	·	-0.9	82.1	1.9	·	-1.8
COc1ccc(C)cc1S(=O)(=O)NCC(c1ccc2c(c1)OCO2)N1CCOCC1 (stereo not given)	-0.1	-38.5	3.9	105.4	10.7*	0.5	-3.5
COc1cc(OC)c(C(=O)OCC(=O)Nc2nnc(-c3ccccc3)o2)cc1OC	1.5	2.7	8.8	113.4	12.5*	·	2.5
O=C(O)C1CCCCC1C(=O)Nc1nc(-c2cccs2)cs1 (stereo not given)	8.2	-11.2	-3.3	111.8	-7.5	8.3	·
Nc1cc(=O)[nH]c(SCC(=O)Nc2ccc3c(c2)CCC3)n1	-8.0	-0.7	5.5	92.2	0.7	10.6	·
